# Experimental data from PubChem BioAssay (NCI).
# This is part of a sample that, as a whole, favours compounds with a hit. Of some 83,000 tested, about 20% had one in any assay.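 A percent growth of 40 corresponds to 60% growth inhibition; 0 means no net growth; -100 means all cells died. Active threshold: below 10.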 Unmarked numbers belong to inactive results. The source made the active and inactive calls.
# Test system: UACC-257 melanoma
# Assay: NCI-60 one-dose screen, 48 h (100 = growth as untreated, 0 = no growth, -100 = all killed)
# Settings: 10 µM unless noted
row,Compound,growth
1,COc1cc2cc(C(=O)N3C[C@@H](CCl)c4c3cc(OC(=O)N(CCC(=O)N3CCN(C)CC3)C3CCCCC3)c3ccccc43)[nH]c2c(OC)c1OC,-78.6% (active)
2,Clc1ccc(Nc2nnc(-c3c[nH]c4ccccc34)o2)cc1,84.4%
3,Cc1ccc(S(=O)(=O)N(CCn2ccnc2[N+](=O)[O-])CCn2ccnc2[N+](=O)[O-])cc1,108%
4,O=C(N/N=C/c1ccsc1)c1[nH]c2ccc(Br)cc2c1-c1ccccc1,-51.9% (active)
5,Cc1ccc2nc(NC(=O)Nc3cccc(Cl)c3)sc2c1,111%
6,N/C(=N\c1nc2ccc([N+](=O)[O-])cc2s1)NC(=O)Nc1ccccc1Cl,89.6%
7,COc1ccc(/C=C/C(=O)c2ccc(S(=O)(=O)NCCNc3nc(N(C)C)nc(N4CCOCC4)n3)cc2)cc1,96.5%
8,O=C(NN1C(=O)/C(=C/C=C/c2ccc([N+](=O)[O-])o2)SC1=S)c1ccncc1,-86.7% (active)
9,Nc1nnc(CS(=O)(=O)c2ccccc2)s1,97.1%
10,CS(=O)(=O)c1ccc(-n2nc(C(=O)NCc3ccccc3)cc2-c2ccc(Cl)cc2)cc1,98.9%
11,Cc1cccc(NCC(=O)N2CCN(c3ncnc4c3cnn4-c3ccccc3)CC2)c1,66.9%
12,CCCCCCCOc1ccc(S(=O)(=O)Nc2ccc(C)c(F)c2C(=O)O)cc1,102%
13,O=C(NNC(=O)c1ccc(OCc2nc3ccc(Cl)cc3[nH]2)cc1)Nc1ccc(Cl)c(C(F)(F)F)c1,73%
14,OC(c1ccccc1)(c1ccccc1)C1CCN(c2ccc3nnc(Cl)n3n2)CC1,72.9%
15,CCOC(=O)c1ccc(NC(=S)NC(=O)c2cccc(NC(=O)c3ccc(C)cc3)c2)cc1,78.6%
16,COC(=O)c1cccc(Oc2ccc(NC(=O)Nc3cc(C(F)(F)F)ccc3F)cc2)c1,90.8%
17,CCCn1c(NC(=O)c2cccc(C(N)=O)c2)nc2cc(CN3CCCCC3)ccc21,113%
18,COC(=O)c1c(C(=O)OC)c2c3ccccc3c3ccccc3n2c1C(=O)C(F)(F)F,111%
19,CCOc1ccccc1[C@H]1C(C(=O)c2ccc(Cl)cc2)C2(N[C@@H]1c1ccccc1)C(=O)Nc1ccccc12 (stereo partly drawn),55.3%

row,Compound,growth
1,COc1ccc(N=Nc2c(N)nn3c(N)c(C#N)c(-c4ccccc4)nc23)cc1,71%
2,O=C(Nc1ccc(S(=O)(=O)N2CCCCC2)cc1)C(Cl)Cl,101%
3,O=C1Nc2ccccc2/C1=C/C(=O)c1cc2ccccc2oc1=O,104%
4,C/C(=N\Nc1ccc(C(=O)O)cc1)c1cnn(-c2cc(=O)[nH]c3ccc(C)cc23)c1C,106%
5,CN(C)c1nc(NCCNS(=O)(=O)c2ccc(C(=O)/C=C/c3ccccc3)cc2)nc(N2CCOCC2)n1,78.8%
6,COc1cc(CNC(=O)C[C@H](C)CCC=C(C)C)ccc1OCc1cn(-c2ccc(Br)cc2)nn1,86.3%
7,COc1ccc(-n2c(NC(=O)N3CCN(C)CC3)c(C#N)c3ccccc32)cc1,60.3%
8,O=C1CCC(N2C(=O)c3cccc(NCCCCCC(=O)N4CCN(c5ccc6nc7c(nc6c5C(F)(F)F)C(=O)c5ncccc5C7=O)CC4)c3C2=O)C(=O)N1 (stereo not drawn),-98.3% (active)
9,O=C(CSc1nc2sc3c(c2c(=O)n1-c1ccc(Cl)cc1)CCCC3)NNC(=O)c1ccc(Br)cc1,98.6%
10,COc1ccc2[nH]c(O)c(N=NC(=O)c3ccc4nc(-c5ccc(Cl)cc5)[nH]c4c3)c2c1,100%
11,COc1cc(/C=N/NC(=O)c2ccc(OCc3nc4ccc(C)cc4[nH]3)cc2)cc(OC)c1OC,11.3%
12,CC(C)(C)C(=O)C1CC(C#N)=C2C=Cc3c(ccc4ccccc34)N21 (stereo not drawn),84.7%
13,COc1cc(NC(=O)C(C)C)ccc1C(=O)NC(=S)Nc1ccc(S(N)(=O)=O)cc1,101%
14,COc1c2c(c(Br)c3c1C(CCc1ccccc1)N(C)CC3)OCO2 (stereo not drawn),64.9%
15,COc1ccc(CCC2NCCc3c(Br)c4c(c(OC)c32)OCO4)cc1 (stereo not drawn),37.5%
16,O=CNc1ccc(-n2cnc3cc(-c4ccc(O)cc4)ccc32)cc1,98.8%
17,N#CCc1nnc(NC(=O)c2ccc(-n3c(=O)[nH]c4ccccc4c3=O)cc2)s1,104%
18,FC(F)(F)c1cc2c(Cl)ncnc2n1CCN1CCOCC1,75.5%
19,Nc1cc(-c2c[nH]c3ccc(Br)cc23)nc2cc(-c3c[nH]c4ccccc34)nn12,-86.9% (active)
